# Over roughly 33,000 sequences, “E-score (dimensionless, -0.5 to 0.5)” has its median near -0.058; the highest 2% begin near 0.35. The entries come from a sample that favours the highest values as a whole.
# Test system: MvaT
# Assay: PBM 8-mer E-score (mean of HK and ME arrays) (E-score (dimensionless, -0.5 to 0.5)); higher = stronger relative binding preference
# Protocol: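 Protein binding microarray: GST-tagged full-length MvaT (P. aeruginosa PAO1) bound to two universal double-stranded 60-mer arrays (ME and HK), each with a constant 25-mer primer and a variable 35-mer region covering all 8-mers. The 8-mer E-score (rank-based, range -0.5 to 0.5, >0.45 = specific binding) is the mean of the two arrays.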
row,Sequence,PBM 8-mer E-score
1,AGAATAAC,0.232
2,CATACGGC,-0.244
3,GCATTTTA,0.177
4,GCTTAAAC,0.121
5,AACATTAG,0.234
6,GAACTTTA,0.346
7,AATTAAGA,0.277
8,ATGATATC,0.131
9,AACTAGGA,0.0115
10,ACTGTTAT,0.306
11,AGGTATAA,0.291
12,ACTATAAC,0.334
13,ATAATGAT,0.275
14,AAGTTATT,0.415
15,AACATAAA,0.286
16,AACAAAAT,0.35
17,AAAAAATG,0.0805
18,CTTAAAAG,0.166
19,TCTTTTAA,0.296
20,CAGCGAGC,-0.199
21,GCCATCGC,-0.219
22,CCCGGCCC,-0.325

row,Sequence,PBM 8-mer E-score
1,CACTATTA,0.357
2,ACTACTTC,0.117
3,CATATCTA,0.122
4,GAATTATC,0.147
5,AACTTACT,0.335
6,CAGCCCTG,-0.254
7,TATTTACA,0.374
8,AGTGCCGA,-0.0895
9,AGTTTTAA,0.259
10,ACGGATAT,0.113
11,AGTTTAAT,0.379
12,GAAGTTGA,0.0448
13,AAAATTGA,0.224
14,AGAAGTTA,0.279
15,AAATACTC,0.207
16,CTTTTATA,0.31
17,ATATTTTG,0.319
18,ATTATCAA,0.321
19,ATAACTTC,0.351
20,AATATATC,0.445
21,GATAACTA,0.198
22,AATACATC,0.173

row,Sequence,PBM 8-mer E-score
1,AGCATATC,-0.0071
2,AGCAGACG,-0.169
3,CATAAGGG,-0.214
4,TCACGCAA,-0.124
5,AAAAACAC,0.087
6,CTGTTTAA,0.302
7,GGATAAGA,0.0379
8,CTTATAAA,0.377
9,GACAAATA,0.297
10,AATATTAT,0.445
11,GTATTTGA,0.319
12,GAGACCAC,-0.107
13,CAATCGGA,-0.0769
14,ATAAAAAT,0.293
15,TGTAAAAA,0.208
16,AACCCGTC,-0.0101
17,GGCGATAA,0.137
18,ATTATTGC,0.292
19,TTATTGAA,0.279
20,TAATTGTA,0.305
21,ATACATTA,0.39
22,AACAATAC,0.254

row,Sequence,PBM 8-mer E-score
1,GAATTCAA,0.0832
2,CCGAGCGC,-0.231
3,GTGTAATA,0.342
4,ATCATATA,0.338
5,GAATAATA,0.446
6,ATGAATAA,0.368
7,ATTTAACG,0.255
8,CCACCGTC,-0.258
9,CTTTAGAC,0.0841
10,TGGTTGAA,-0.0872
11,AATCAATT,0.246
12,ATAATAGC,0.362
13,ATTATTTC,0.352
14,GAGCTGAC,-0.316
15,CGCCCCTC,-0.202
16,CATAGCGA,0.0278
17,AGGCCATG,-0.221
18,CTTGCAAG,0.114
19,AATTATCA,0.325
20,TAATAAAA,0.389
21,AAAGTATA,0.41
